In PubChem BioAssay (Tox21) one finds Potency data, which are given here for 39 molecules.

Records with an inconclusive call do not appear. Entries that show only a call come without a potency. Active and inactive are the calls of the source. Calls follow the shape of the dose curve; as a rule, active = well fitted inhibition curve with a large enough effect in the signal ratio in the repeat runs, with a control signal flat; inconclusive = weak or mixed curves, or effect the other way; inactive = flat fitted curve, though single readings scatter; the % refers to the signal ratio.

D(2) dopamine receptor (Homo sapiens), sequence (P14416 whole entry, looked up): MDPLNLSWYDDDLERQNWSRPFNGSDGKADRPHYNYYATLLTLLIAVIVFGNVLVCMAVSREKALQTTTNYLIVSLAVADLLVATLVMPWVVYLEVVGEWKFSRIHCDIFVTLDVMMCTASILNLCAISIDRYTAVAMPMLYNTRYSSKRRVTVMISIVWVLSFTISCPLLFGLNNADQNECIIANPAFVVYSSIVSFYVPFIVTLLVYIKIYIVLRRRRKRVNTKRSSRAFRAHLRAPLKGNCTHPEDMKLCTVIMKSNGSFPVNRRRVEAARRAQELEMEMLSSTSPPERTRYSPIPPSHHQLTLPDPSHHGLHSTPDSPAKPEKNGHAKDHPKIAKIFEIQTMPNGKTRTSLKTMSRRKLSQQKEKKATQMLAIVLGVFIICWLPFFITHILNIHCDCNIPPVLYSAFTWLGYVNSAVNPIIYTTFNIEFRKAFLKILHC

The experiment concerns the target D(2) dopamine receptor (Homo sapiens) (UniProt P14416). The experiment in a line: Dopamine D2 receptor (DRD2) small molecule antagonists, cell-based qHTS assay (AID 1963595). The conditions noted are these: HEK293-DRD2 cAMP HTRF antagonist mode; series mostly up to 92.4 µM. The method in brief: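 In this cell-based antagonist screen, compounds act for 10 min at room temperature before a 30 min challenge with 12 nM quinpirole and 200 nM NKH477. cAMP is quantified by HTRF competition in DRD2-HEK293 cells containing 0.1 mM Ro20-1724.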
For the molecule `CCCCCCCCCCCC[N+](C)(C)C`, the Potency entry is “inactive”.
As to `O=C1CCCCCCCCCCC1`, the Potency entry is “inactive”.
The value for `CC(=O)[C@H]1CC[C@H]2[C@@H]3CC=C4C[C@@H](O)CC[C@]4(C)[C@H]3CC[C@]12C` was “inactive”; that for `O=C1O[C@H](CO)[C@@H](O)[C@H](O)[C@H]1O` was “inactive”.
For `Brc1nc2ccccc2s1`, the Potency entry is “inactive”.
The same measure for `Oc1ccc2ccccc2c1N=Nc1ccccc1`: “inactive”; for `Nc1cc([N+](=O)[O-])ccc1C(=O)O`: “inactive”.
The value for `CCCCCCCCOc1ccc(C(=O)c2ccccc2)c(O)c1` was “inactive”.
For the molecule `Clc1ccc(Cl)c(Cl)c1Cl`, the Potency entry is “inactive”.
Take `COc1ccc(C(Cl)=C(c2ccc(OC)cc2)c2ccc(OC)cc2)cc1`: the Potency entry is “inactive”.
The value for `CCCCC1(COC(=O)CCC(=O)O)C(=O)N(c2ccccc2)N(c2ccccc2)C1=O` was “inactive”; that for `CN(C)CCCN` was “inactive”; that for `C=C(C)C(=O)O[C@H]1C[C@@H]2CC[C@@]1(C)C2(C)C` was “inactive”.
Regarding `C=CCOC(=O)c1ccccc1C(=O)OCC=C`, the Potency result was “inactive”.
For the molecule `CC(=O)c1ccc(S(=O)(=O)NC(=O)NC2CCCCC2)cc1`, the Potency result was “inactive”.
As for `CCC(O)OC(O)CC` (centres undefined), the Potency result is “inactive”.
For the molecule `COCCOC(=O)c1ccccc1C(=O)OCCOC`, the Potency entry was “inactive”.
The value for `CC(C)CC(=O)CC(C)CC(C)C` (centres undefined) was “inactive”; that for `O=c1n(CC2CO2)c(=O)n(CC2CO2)c(=O)n1CC1CO1` (centres undefined) was “inactive”.
The same measure for `O=C(/C=C/C=C/c1ccc2c(c1)OCO2)N1CCCCC1`: “inactive”; for `Cc1cc(Cc2ccc(N)c(C)c2)ccc1N`: “inactive”; for `CCC[C@H](N[C@@H](C)C(=O)N1[C@H](C(=O)O)C[C@@H]2CCCC[C@@H]21)C(=O)OCC`: “inactive”.
In the case of `c1ccc2c(c1)Cc1ccccc1-2`, the Potency result was “inactive”.
As to `CCCOC(=O)NCCCN(C)C`, the Potency entry is “inactive”.
Turning to `CCCCOC(=O)CC(CC(=O)OCCCC)(OC(C)=O)C(=O)OCCCC`, the Potency result was “inactive”.
The value for `C=CC[N+](C)(C)CC=C` was “inactive”; that for `CC(O)COCC(C)O` (centres undefined) was “inactive”; that for `CCCCC/C=C\C/C=C\CCCCCCCC(=O)OC` was “inactive”.
The value for `Nc1ncnc2nc[nH]c12` was “inactive”; that for `Cc1ccc(N)c(S(=O)(=O)O)c1` was “inactive”; that for `NCCOCCO` was “inactive”.
For the molecule `CC(=O)Oc1ccc(C)cc1`, the Potency result is “inactive”.
For `O=S1(=O)CCCO1`, the Potency entry was “inactive”.
The same measure for `C=C(C)C(=O)OCC(CC)(COC(=O)C(=C)C)COC(=O)C(=C)C`: “inactive”; for `O=[N+]([O-])c1cccc(Cl)c1`: “inactive”.
The value for `CCOCC(=O)O` was “inactive”.
The same measure for `C=CCc1ccc(OC)c(OC)c1`: “inactive”.
For `Clc1ccccn1`, the Potency result is “inactive”.
The value for `Cc1cccc([N+](=O)[O-])c1C` was “inactive”.
